Screen size: about 350,000 compounds; about 5,500 (1.6%) were called active.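 Rule for the calls: active = significant combined selectivity score with lowered wild-type GFP, culture density cut under 30%, mutant RFP and density less affected; inactive = any of these conditions unmet.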 The list comes from a sample in which actives are over-represented; it also holds similar structures and randomly drawn compounds.
assay: GFP drop in mixed WT/humanized-ribosome E. coli culture – GFP/RFP fluorescence, OD600, single point, bacterial rRNA inhibitor project, primary screen (AID 720706); conditions: E. coli WT GFP vs humanized-ribosome RFP mutants, 24 h; GFP signal change (wild-type ribosome): stronger effect = lower value, DMSO median 0, no signal -100; OD600 change: measured here: OD600 growth, DMSO median 0, no signal -100; RFP signal change: measured here: RFP humanized mutant strains, DMSO median 0, no signal -100, concentration not given here

SMILES | GFP signal change (wild-type ribosome) | OD600 change [%] | RFP signal change [%]
COc1ccccc1S(=O)(=O)N[C@@H]1CC[C@H](CCn2cc(C3CCCC3)nn2)O[C@H]1CO | 1.1% (inactive) | 3.92 | -3.27
CCCNC(=O)N1CC2(CN(C(=O)C3CCCCC3)C2)c2c([nH]c3cc(OC)ccc23)[C@@H]1CO | -0.587% (inactive) | -2.63 | -0.961
CCCN(C)C[C@H]1OCCCC[C@H](C)Oc2ccc(NS(=O)(=O)c3ccc(C)cc3)cc2C(=O)N([C@@H](C)CO)C[C@H]1C | -0.746% (inactive) | -1.7 | -0.147
CCC(=O)N1CC(=O)N2[C@@H](CO)[C@H](c3ccc(C#CC4CCCC4)cc3)[C@@H]2C1 | 1.66% (inactive) | -3.78 | -1.59
O=C(CCc1ccc(O)cc1)NN=Cc1cc(Br)ccc1O | -37.7% (inactive) | -33.3 | -8.11
Cc1cccc(NS(=O)(=O)c2ccc(C)c(C(=O)NCC(c3ccccc3)N(C)C)c2)c1 (centres undefined) | 4.21% (inactive) | 4.97 | 2.06
O=S(=O)(Nc1ccc(O)c2ccccc12)c1ccc(OC(F)(F)F)cc1 | -28.6% (active) | -14.2 | -9.13
C[C@H]1CN(C)C(=O)c2cccc(N(C)C)c2O[C@@H]1CN(C)C | -0.435% (inactive) | 5.4 | -1.5
CCc1c(N=O)c(-c2ccccc2)n(O)[n+]1[O-] | -18.1% (active) | 0.75 | -2.88
O=C(Nc1nnc(Cc2ccc(Cl)cc2)s1)c1cccnc1 | -2.18% (inactive) | 2.81 | -2.51
O=C(C[C@@H]1C[C@@H]2c3cc(NC(=O)c4ccc5c(c4)OCO5)ccc3O[C@@H]2[C@H](CO)O1)NCC1CC1 | -0.47% (inactive) | -2.45 | 1.83
CN(C)CCCN(C(=O)c1ccc(S(=O)(=O)N2CCCCCC2)cc1)c1nc2cc3c(cc2s1)OCCO3 | -30% (active) | -20.1 | 0.23
O=C(C[C@H]1C=C[C@H](NC(=O)C2CCOCC2)[C@@H](CO)O1)NCC1CC1 | -0.532% (inactive) | 2.38 | 0.125
CCC(=O)N(C)C[C@@H]1Oc2cc(C#CCOC)ccc2S(=O)(=O)N([C@@H](C)CO)C[C@@H]1C | 2.66% (inactive) | 5.66 | -0.769
COc1ccc(S(=O)(=O)N(C)C[C@@H]2OCCCC[C@@H](C)Oc3ccc(NS(C)(=O)=O)cc3C(=O)N([C@H](C)CO)C[C@@H]2C)cc1 | 2.26% (inactive) | 6.89 | -2.21
CC(C)NC(=O)Nc1ccc2c(c1)CC(=O)N(C)C[C@@H](C)[C@@H](CN(C)C(=O)OC(C)(C)C)O2 | 2.38% (inactive) | 4.01 | 0.746
COc1ccc(CCNC(=O)CN(c2ccccc2)S(C)(=O)=O)cc1 | 4.81% (inactive) | 11.8 | 2.52

SMILES | GFP signal change (wild-type ribosome) | OD600 change [%] | RFP signal change [%]
CCNC(=O)Nc1ccc2c(c1)C(=O)N(C)[C@H]1CC[C@H](CC(=O)NCC3CCCCC3)O[C@@H]1CO2 | -0.861% (inactive) | -5.67 | 0.251
C[C@H]1CN([C@@H](C)CO)S(=O)(=O)c2ccc(-c3cncnc3)cc2O[C@H]1CN(C)Cc1ccncc1 | 0.29% (inactive) | 1.07 | 0.44
CCOc1ccccc1NC(=S)C(=C([O-])c1ccc2c(c1)OCCO2)[n+]1ccc(CC)cc1 | -17.2% (active) | -16.2 | 11.5
C[C@@H]1CCCCO[C@H](CN(C)C(=O)Nc2ccccc2)[C@H](C)CN([C@@H](C)CO)C(=O)c2cc(N(C)C)ccc2O1 | -1.6% (inactive) | 2.72 | -1.91
CN(CC(=O)NCc1cccnc1)S(=O)(=O)c1cc(Cl)ccc1Cl | 5.23% (inactive) | -2.3 | -0.601
COC(=O)c1cc(C)sc1NC(=O)CC1Nc2ccccc2NC1=O (centres undefined) | -18.4% (active) | -7.76 | 12.5
C[C@H]1CN([C@@H](C)CO)C(=O)c2cc(NC(=O)Nc3ccc4c(c3)OCO4)ccc2O[C@H]1CN(C)S(=O)(=O)c1ccc(F)cc1 | -3.35% (inactive) | -0.035 | 3.46
CCNC(=O)[C@H]1[C@H](CO)[C@H]2Cn3c(cccc3=O)[C@@H]1N2Cc1cc(F)ccc1F | 0.156% (inactive) | 3.74 | 1
O=C(CC1CC1)N1CC(=O)N2[C@H](CO)[C@H](c3ccc(C#Cc4ccc(F)cc4)cc3)[C@@H]2C1 | -21.5% (inactive) | -61.2 | 15.4
CC=Cc1ccc2n(c1=O)C[C@@H]1[C@@H](CO)[C@H](C(=O)N(C)C)N(CC3CCOCC3)[C@H]21 (mixture of isomers) | 2.33% (inactive) | -5.67 | 0.865
COc1ccc2c3c(n(C)c2c1)[C@H](CO)N(Cc1ccccc1)CC31CCN(C)CC1 | 0.784% (inactive) | 7.81 | 2.48
COCC#Cc1ccc([C@@H]2[C@@H](CO)N3CCCCN(C(=O)COC)C[C@@H]23)cc1 | 4.36% (inactive) | 1.27 | -1.64
COc1ccc(NC(=O)N(C)C[C@@H]2OCCCC[C@@H](C)Oc3ccc(NS(C)(=O)=O)cc3C(=O)N([C@@H](C)CO)C[C@H]2C)cc1 | -0.988% (inactive) | -5.29 | 0.0065
COc1ccc2c3c(n(C)c2c1)[C@@H](CO)N(C(=O)CN1CCOCC1)CC31CCN(Cc2ccncc2)CC1 | 1.45% (inactive) | 2.53 | -1.13
CO[C@H]1CN(C)C(=O)c2ccc(NC(=O)c3ccccc3F)cc2OC[C@H](C)N(C(=O)c2ccccc2F)C[C@H]1C | -0.558% (inactive) | -1.65 | 0.417
COc1ccc(C(C)=O)cc1COc1ccc(Cl)c(C)c1 | -21% (active) | 2.55 | 1.65
